The supplement of paper PMC13380429
Values without a mark were called inactive.

System: Vero E6 infected with SARS-CoV-2
Test: inhibition of SARS-CoV-2 cytopathic effect; higher = more antiviral protection, active = above 15
Conditions: 48 h

## C=C1/C(=C\C=C2/CCC[C@]3(C)[C@@H]([C@H](C)/C=C/[C@H](C)C(C)(C)O)CC[C@@H]23)C[C@@H](O)C[C@@H]1O [ercalcitriol]
1 nM
  inhibition of SARS-CoV-2 cytopathic effect: -1.77%
8.33 nM
  inhibition of SARS-CoV-2 cytopathic effect: 0.83%
100 nM
  inhibition of SARS-CoV-2 cytopathic effect: -0.6%
833.33 nM
  inhibition of SARS-CoV-2 cytopathic effect: 2.88%
10000 nM
  inhibition of SARS-CoV-2 cytopathic effect: 3.34%

## O=C(O)CCC(=O)O [succinic-acid]
1 nM
  inhibition of SARS-CoV-2 cytopathic effect: -0.06%
8.33 nM
  inhibition of SARS-CoV-2 cytopathic effect: -1.83%
100 nM
  inhibition of SARS-CoV-2 cytopathic effect: -1.13%
833.33 nM
  inhibition of SARS-CoV-2 cytopathic effect: -0.66%
10000 nM
  inhibition of SARS-CoV-2 cytopathic effect: 2.3%

## CC(=C(CCOC(=O)C(C)C)SSC(CCOC(=O)C(C)C)=C(C)N(C=O)Cc1cnc(C)nc1N)N(C=O)Cc1cnc(C)nc1N (stereo in doubt) [sulbutiamine]
1 nM
  inhibition of SARS-CoV-2 cytopathic effect: 2%
8.33 nM
  inhibition of SARS-CoV-2 cytopathic effect: 2.05%
100 nM
  inhibition of SARS-CoV-2 cytopathic effect: 3.99%
833.33 nM
  inhibition of SARS-CoV-2 cytopathic effect: -4.07%
10000 nM
  inhibition of SARS-CoV-2 cytopathic effect: -4.54%

## COc1cc(N)c(Cl)cc1C(=O)OCCN1CCCCC1
1 nM
  inhibition of SARS-CoV-2 cytopathic effect: 2.34%
8.33 nM
  inhibition of SARS-CoV-2 cytopathic effect: 2.09%
100 nM
  inhibition of SARS-CoV-2 cytopathic effect: 1.8%
833.33 nM
  inhibition of SARS-CoV-2 cytopathic effect: 1.01%
10000 nM
  inhibition of SARS-CoV-2 cytopathic effect: 2.59%

## CCOC(=O)c1ccccc1OC(=O)CCCCCCCC(=O)Oc1ccccc1C(=O)OCC
1 nM
  inhibition of SARS-CoV-2 cytopathic effect: 6.82%
8.33 nM
  inhibition of SARS-CoV-2 cytopathic effect: 0.93%
100 nM
  inhibition of SARS-CoV-2 cytopathic effect: -6.73%
833.33 nM
  inhibition of SARS-CoV-2 cytopathic effect: -0.1%
10000 nM
  inhibition of SARS-CoV-2 cytopathic effect: -6.2%

## O=C(Nc1cccnc1)c1cc(-c2ccnc(F)c2)ccc1OCc1ccccc1
1 nM
  inhibition of SARS-CoV-2 cytopathic effect: 2.42%
8.33 nM
  inhibition of SARS-CoV-2 cytopathic effect: -0.98%
100 nM
  inhibition of SARS-CoV-2 cytopathic effect: 4.16%
833.33 nM
  inhibition of SARS-CoV-2 cytopathic effect: 4.08%
10000 nM
  inhibition of SARS-CoV-2 cytopathic effect: 3.44%

## CCCCc1cc2ccccc2c(OCCN(C)C)n1 [dimethisoquin]
1 nM
  inhibition of SARS-CoV-2 cytopathic effect: 0.87%
8.33 nM
  inhibition of SARS-CoV-2 cytopathic effect: 1.84%
100 nM
  inhibition of SARS-CoV-2 cytopathic effect: -0.28%
833.33 nM
  inhibition of SARS-CoV-2 cytopathic effect: 0.5%
10000 nM
  inhibition of SARS-CoV-2 cytopathic effect: -2.53%

## CCCCCS(=O)(=O)CCCCCCCCCCn1c(-c2ccc(O)cc2)c(C)c2cc(O)ccc21
1 nM
  inhibition of SARS-CoV-2 cytopathic effect: 1.18%
8.33 nM
  inhibition of SARS-CoV-2 cytopathic effect: -2.92%
100 nM
  inhibition of SARS-CoV-2 cytopathic effect: -0.42%
833.33 nM
  inhibition of SARS-CoV-2 cytopathic effect: -1.6%
10000 nM
  inhibition of SARS-CoV-2 cytopathic effect: -5.93%

## COC(=O)C1=C(C)N(C)C(C)=C(C(=O)OC)C1c1ccc(C(F)(F)F)cc1
1 nM
  inhibition of SARS-CoV-2 cytopathic effect: 1.98%
8.33 nM
  inhibition of SARS-CoV-2 cytopathic effect: -2.17%
100 nM
  inhibition of SARS-CoV-2 cytopathic effect: 0.85%
833.33 nM
  inhibition of SARS-CoV-2 cytopathic effect: 2.1%
10000 nM
  inhibition of SARS-CoV-2 cytopathic effect: 8.02%

## Nc1cc2c3ccccc3ccc2c2ccccc12 [6-aminochrysene]
1 nM
  inhibition of SARS-CoV-2 cytopathic effect: 1.36%
8.33 nM
  inhibition of SARS-CoV-2 cytopathic effect: 2.29%
100 nM
  inhibition of SARS-CoV-2 cytopathic effect: 2.99%
833.33 nM
  inhibition of SARS-CoV-2 cytopathic effect: -3.94%
10000 nM
  inhibition of SARS-CoV-2 cytopathic effect: 1.34%

## COc1c(-c2ccc3cc(NS(C)(=O)=O)ccc3c2)cc(-n2ccc(=O)[nH]c2=O)cc1C(C)(C)C [dasabuvir]
1 nM
  inhibition of SARS-CoV-2 cytopathic effect: 1.02%
8.33 nM
  inhibition of SARS-CoV-2 cytopathic effect: -0.41%
100 nM
  inhibition of SARS-CoV-2 cytopathic effect: 0.27%
833.33 nM
  inhibition of SARS-CoV-2 cytopathic effect: 1.41%
10000 nM
  inhibition of SARS-CoV-2 cytopathic effect: 2.61%

## CN1CCC(=C2c3ccccc3CCn3c(C=O)cnc32)CC1 [alcaftadine]
1 nM
  inhibition of SARS-CoV-2 cytopathic effect: -1.5%
8.33 nM
  inhibition of SARS-CoV-2 cytopathic effect: 0.26%
100 nM
  inhibition of SARS-CoV-2 cytopathic effect: -2.72%
833.33 nM
  inhibition of SARS-CoV-2 cytopathic effect: 0.36%
10000 nM
  inhibition of SARS-CoV-2 cytopathic effect: -2.28%

## CCN(CC)CCCCNc1ncc2cc(-c3cc(OC)cc(OC)c3)c(NC(=O)NC(C)(C)C)nc2n1
1 nM
  inhibition of SARS-CoV-2 cytopathic effect: -0.74%
8.33 nM
  inhibition of SARS-CoV-2 cytopathic effect: 1.53%
100 nM
  inhibition of SARS-CoV-2 cytopathic effect: -0.45%
833.33 nM
  inhibition of SARS-CoV-2 cytopathic effect: -4.96%
10000 nM
  inhibition of SARS-CoV-2 cytopathic effect: 45.1% (active)

## CN(C)CCCSc1ccccc1NC(=O)/C=C/c1ccccc1 [cinanserin]
1 nM
  inhibition of SARS-CoV-2 cytopathic effect: 1.46%
8.33 nM
  inhibition of SARS-CoV-2 cytopathic effect: 0.94%
100 nM
  inhibition of SARS-CoV-2 cytopathic effect: -0.47%
833.33 nM
  inhibition of SARS-CoV-2 cytopathic effect: -4.69%
10000 nM
  inhibition of SARS-CoV-2 cytopathic effect: -4.38%

## COc1ccc2c(c1OC)C(=O)O[C@@H]2[C@H]1c2c(cc3c(c2OC)OCO3)CCN1C [noscapine]
1 nM
  inhibition of SARS-CoV-2 cytopathic effect: -3%
8.33 nM
  inhibition of SARS-CoV-2 cytopathic effect: 0.3%
100 nM
  inhibition of SARS-CoV-2 cytopathic effect: -0.27%
833.33 nM
  inhibition of SARS-CoV-2 cytopathic effect: -0.71%
10000 nM
  inhibition of SARS-CoV-2 cytopathic effect: -2.79%

## COC(=O)C1=C(C)NC(C)=C(C(=O)OC2CCCN(Cc3ccccc3)C2)C1c1cccc([N+](=O)[O-])c1 (stereo not given) [benidipine]
1 nM
  inhibition of SARS-CoV-2 cytopathic effect: -0.65%
8.33 nM
  inhibition of SARS-CoV-2 cytopathic effect: -0.51%
100 nM
  inhibition of SARS-CoV-2 cytopathic effect: -1.47%
833.33 nM
  inhibition of SARS-CoV-2 cytopathic effect: -0.97%
10000 nM
  inhibition of SARS-CoV-2 cytopathic effect: -3.67%

## NP(N)(=O)NC(=O)c1ccc(F)cc1 [flurofamide]
1 nM
  inhibition of SARS-CoV-2 cytopathic effect: 3.53%
8.33 nM
  inhibition of SARS-CoV-2 cytopathic effect: -1.42%
100 nM
  inhibition of SARS-CoV-2 cytopathic effect: -1.3%
833.33 nM
  inhibition of SARS-CoV-2 cytopathic effect: 0.9%
10000 nM
  inhibition of SARS-CoV-2 cytopathic effect: 5.62%

## Cc1ccc(S(=O)(=O)c2ccc([N+](=O)[O-])o2)cc1
1 nM
  inhibition of SARS-CoV-2 cytopathic effect: 0.14%
8.33 nM
  inhibition of SARS-CoV-2 cytopathic effect: 0.39%
100 nM
  inhibition of SARS-CoV-2 cytopathic effect: 2.55%
833.33 nM
  inhibition of SARS-CoV-2 cytopathic effect: 13.5%
10000 nM
  inhibition of SARS-CoV-2 cytopathic effect: -21.6%

## Cc1cc(C)c2nc(-c3ccccn3)cc(C(=O)Nc3ccc(S(=O)(=O)Nc4onc(C)c4C)cc3)c2c1
1 nM
  inhibition of SARS-CoV-2 cytopathic effect: -1.1%
8.33 nM
  inhibition of SARS-CoV-2 cytopathic effect: 1.15%
100 nM
  inhibition of SARS-CoV-2 cytopathic effect: -0.62%
833.33 nM
  inhibition of SARS-CoV-2 cytopathic effect: -9.3%
10000 nM
  inhibition of SARS-CoV-2 cytopathic effect: -3.05%
